Test [1] addresses Albumin (Bos taurus) (UniProt P02769). Kind of test: bovine serum albumin binders on microarray, profiling panel, artefact control for SMM control protein annotation, biochemical, small-molecule microarray, Alexa647 label, 635/667 nm fluorescence (AID 1118).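 Also: score merges 667 nm emission intensity and signal-to-noise per printed compound spot.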 Conditions: BSA-A647 binding, fluorescence 635 nm, higher = more signal.
Test [2] in a line: small-molecule microarray binders of probe aXIP, primary screen, biochemical, NeuroSMM set, 635/667 nm fluorescence (AID 1119).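 Also: probe is the protein aXip251-270 applied at 1 µg/mL to compound-printed slides; binding of probe to printed compounds measured as 667 nm fluorescence plus signal to noise.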 The following applies: higher = more signal, called active from +8 up or from −8 down.
Test [3] is described as follows: small-molecule binders of probe aNOTCH3, primary screen, biochemical, small-molecule microarray, 635/667 nm fluorescence (AID 1120).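 Also: probe is a biotin-tagged antibody raised against NOTCH3 rather than NOTCH3 protein; score merges spot fluorescence near 667 nm with spot signal to noise.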 Conditions: higher = more signal.
Test [4] is described as follows: small-molecule binders of probe aNOTCH2, primary screen, biochemical, small-molecule microarray, 635/667 nm fluorescence (AID 1121).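 Also: score merges feature fluorescence read at 667 nm with its signal to noise.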 Conditions: higher = more signal.
Test [5] deals with Carbonic anhydrase 2 (Homo sapiens) (UniProt P00918). Kind of test: CAII small-molecule binders, profiling panel, biochemical, small-molecule microarray, Alexa647-labelled CAII (AID 1122). Conditions: CAII-A647 binding fluorescence, higher = more signal.
Test [6] can be described thus: COS7 lysate on small-molecule microarray, probe aHis, 635 nm (AID 1123).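 Also: z-score combines 667nm fluorescence intensity with signal-to-noise per printed compound spot.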 Conditions: COS7 cell lysate, fluorescence, higher = more signal.
Test [7] is described as follows: compound binding in COS7 lysate, probe aLAP1, primary screen, cell lysate, small-molecule microarray (AID 1124).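 Also: lysate comes from COS7 cells expressing LAP1 and is applied at 0.3 µg/mL; score merges spot fluorescence near 667 nm with signal-to-noise over triplicate slides.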 Conditions: probe aLAP1, fluorescence, higher = more signal.
In test [8] the test system is Sam68 (KHDRBS1). In words: Sam68 small-molecule binders, primary screen, biochemical, small-molecule microarray, 635 nm fluorescence (AID 1125).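 Also: score merges 667 nm channel intensity with signal to noise over triplicate slides.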 The following applies: small-molecule microarray binding, higher = more signal.
Test [9] concerns Chordin-like protein 2 (CHRDL2). Kind of test: CHRDL2 small-molecule binders, primary screen, biochemical, small-molecule microarray, 635 nm fluorescence (AID 1126).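 Also: printed compound slides probed with Chrdl2 protein at 4 µg/mL for 1 h at 4 C; score merges 667 nm emission intensity with signal to noise over three replicate slides.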 The following applies: small-molecule microarray binding, fluorescence 635 nm; higher = more signal.
In test [10] the target is Concanavalin-A (Canavalia ensiformis) (UniProt P02866). In words: ConA small-molecule binders, primary screen, artefact control for SMM control protein annotation, biochemical, small-molecule microarray, Alexa647 label, 635 nm (AID 1127).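 Also: z combines 667 nm emission intensity with signal-to-noise across three replicate slides.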 The following applies: ConA-A647 binding fluorescence, higher = more signal.
Chain of Concanavalin-A (Canavalia ensiformis) (P02866 whole entry, looked up): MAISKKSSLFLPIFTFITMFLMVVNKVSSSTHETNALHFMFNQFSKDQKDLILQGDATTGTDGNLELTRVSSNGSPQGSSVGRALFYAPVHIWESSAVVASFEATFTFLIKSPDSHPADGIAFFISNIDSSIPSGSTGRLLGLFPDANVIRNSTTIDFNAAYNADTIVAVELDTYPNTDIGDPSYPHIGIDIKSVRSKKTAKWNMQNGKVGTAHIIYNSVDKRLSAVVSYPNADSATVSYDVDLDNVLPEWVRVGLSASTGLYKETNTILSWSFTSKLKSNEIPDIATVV

Calls of active or inactive are those of the source.

Chain of Albumin (Bos taurus) (P02769 whole entry, looked up): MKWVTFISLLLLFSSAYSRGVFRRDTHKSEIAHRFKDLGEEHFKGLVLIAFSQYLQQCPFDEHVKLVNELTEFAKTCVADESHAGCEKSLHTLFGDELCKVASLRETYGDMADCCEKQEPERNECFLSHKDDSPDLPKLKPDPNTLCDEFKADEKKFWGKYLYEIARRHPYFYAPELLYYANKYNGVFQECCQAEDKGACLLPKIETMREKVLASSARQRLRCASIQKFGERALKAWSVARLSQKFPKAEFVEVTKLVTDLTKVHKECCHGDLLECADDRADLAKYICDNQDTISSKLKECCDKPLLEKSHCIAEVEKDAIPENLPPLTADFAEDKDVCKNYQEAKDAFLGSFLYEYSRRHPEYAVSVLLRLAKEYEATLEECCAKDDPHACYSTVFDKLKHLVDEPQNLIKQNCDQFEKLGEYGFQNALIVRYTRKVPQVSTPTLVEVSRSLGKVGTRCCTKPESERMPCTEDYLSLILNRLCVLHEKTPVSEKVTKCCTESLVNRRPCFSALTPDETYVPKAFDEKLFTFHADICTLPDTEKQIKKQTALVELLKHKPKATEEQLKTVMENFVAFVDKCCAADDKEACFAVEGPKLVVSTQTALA

Take `C=C(C(=O)CC[C@H](OC(=O)c1cccnc1)c1ccccc1OCCO)C(C)C`: the composite z-score is -0.609 in [1]; 0.143 in [3]; -0.129 in [4]; 0.543 in [5]; 1.28 in [6]; 0.86 in test [7]. Also, the figures for the composite z-score in test [8], in test [9] and in test [10] were 0.912, 1.39 and 0.49, respectively. For the same compound, the composite Z-score in [2] is -0.507 (inactive).

For the compound `COc1cc2c(cc1O)C(c1ccc(CN3CCCC3)cc1)N(Cc1sc3ccccc3c1Cl)CC2` (stereo not given), the composite z-score was -0.185 in test [1]; 0.0394 in [3]; -0.0861 in test [4]; 0.752 in [5]; 0.415 in [6]; 0.179 in test [7]. Moreover, the composite z-score is -0.209 in test [8], 1.05 in test [9] and 1.11 in [10]. Besides, the composite Z-score in [2] was 0.0786 (inactive).

`CCN(CC)c1ccc(N2CC=CC34O[C@@H]5C=CCCOC(=O)C5[C@H]3C(=O)N(CCCO)[C@@H]4C2=O)cc1` (stereo not given in full): the composite z-score in test [1] is -0.87; in [3], -0.0387; in test [4], -0.102; in [5], -0.177; in test [6], -0.291; in test [7], -0.332. Also, the composite z-score in test [8] was -0.876; in [9] it was -0.218; in test [10], -2.31. Moreover, the composite Z-score in test [2] is -0.0662 (inactive).

For the compound `COCCOC(=O)N1C(=O)[C@@]2(c3cc(C#CC4(O)CCCCCC4)ccc31)[C@H](c1ccc(O)cc1)N1[C@H](c3ccccc3)[C@H](c3ccccc3)OC(=O)[C@H]1[C@@H]2C(=O)N1CCc2cc(OC)c(OC)cc2C1`, the composite z-score in test [1] was -0.189; in test [3] it was -0.239; in [4], -0.197; in [5], 0.859; in [6], 0.288; in [7], 0.347. Besides, the composite z-score in test [8] was 0.0544; in [9] it was -0.861; in test [10], 0.3. In addition, in test [2], the composite Z-score is 0.131 (inactive).

For `COC(=O)[C@@]1(Cc2ccc(F)cc2)[C@H]2c3cc(C(=O)N(C)C)n(CCc4c[nH]c5ccc(OC)cc45)c3C[C@H]2CN1C(=O)c1ccccc1`, the composite z-score came out at 0.655 in test [1]; 0.351 in test [3]; 0.317 in [4]; 0.617 in test [5]; 2.74 in test [6]; 0.606 in test [7]. Moreover, the composite z-score in test [8] is 1.1; in test [9], -0.705; in test [10] it was -0.203. In test [2], the composite Z-score is 0.0904 (inactive).

In the case of `COc1ccc([Si](C)(C)[C@H]2[C@H](CC(=O)N3CCC[C@H]3CO)O[C@@]3(C(=O)N(c4ccccc4)c4ccccc43)[C@@H]2C)cc1`, the composite z-score in test [1] was 0.723; in test [3], -0.191; in [4], -0.185; in test [5], 0.655; in test [6], -0.0779; in [7] it was 0.0352. Also, the composite z-score is -0.126 in test [8], 0.515 in test [9] and 0.493 in test [10]. Also, the composite Z-score in [2] was -0.352 (inactive).

As for `COCCn1c(C(=O)N2CCCC2)cc2c1C[C@H]1CN(C(=O)c3ccccc3)[C@@](Cc3ccc(OC)cc3)(C(=O)OC)[C@@H]21`, the composite z-score in test [1] was found to be 1.11; in test [3], 0.512; in [4], 0.384; in [5], 0.868; in test [6], 2.11; in [7], 1.11. Besides, the composite z-score in [8] is 0.424; in [9], -0.975; in test [10], 1.05. Further, the composite Z-score in [2] was 0.433 (inactive).

As to `[N-]=[N+]=NCc1ccccc1[C@@H]1OC(c2ccc(OCCCO)cc2)=N[C@]1(Cc1ccccc1N=[N+]=[N-])C(N)=O`, the composite z-score in test [1] stood at 0.825; in test [3] it was 0.473; in test [4], 0.299; in test [5] it was 0.715; in [6] it was 2.8; in test [7] it was 0.202. The composite z-score in test [8] was 1.3; in [9], -0.124; in [10], 1.12. Besides, in [2], the composite Z-score is 0.0773 (inactive).

As for `C=CCNC(=O)[C@@H]1[C@H]2C(=O)O[C@H](c3ccccc3)[C@H](c3ccccc3)N2[C@H](c2ccccc2OCCO)[C@@]12C(=O)N(C(=O)OCCOC)c1ccc(C#CCC(C(=O)OC)C(=O)OC)cc12`, the composite z-score came to 0.718 in test [1]; 1.41 in [3]; 0.526 in test [4]; 0.505 in [5]; 3.05 in test [6]; 1.33 in test [7]. In addition, the composite z-score is 1.32 in [8], 1.49 in [9] and 1.15 in test [10]. In addition, the composite Z-score in [2] is 1.26 (inactive).

As to `O=C1OCC=C[C@H]2OC34C=CCN(CCN5CCOCC5)C(=O)[C@H]3N(CCCCCCO)C(=O)[C@@H]4[C@@H]12` (stereo not given in full), the composite z-score in test [1] was 0.509; in test [3] it was 0.0208; in test [4] it was -0.104; in test [5], 0.688; in [6], 3.1; in test [7], 0.55. Further, the composite z-score in [8] came out at 0.274; in test [9] it was 0.158; in test [10] it was 0.0683. Also, the composite Z-score in [2] is -1.05 (inactive).

Consider `COc1ccc([Si](C)(C)[C@H]2[C@H](CC(=O)N3CCC[C@H]3CO)O[C@@]3(C(=O)N(Cc4cccc(N5CCC5=O)c4)c4ccccc43)[C@@H]2C)cc1`, for which the composite z-score was -0.654 in test [1]; 0.229 in test [3]; -0.0392 in test [4]; 0.395 in [5]; 0.789 in [6]; -0.0115 in test [7]. Besides, the composite z-score in test [8] came out at 1.31; in [9], 0.95; in [10], 0.759. Besides, in test [2], the composite Z-score was -0.804 (inactive).

For `Cc1ccc(S[C@]2(C(=O)NCCCN(C)C)CC(=O)N(C(C)C)[C@@H]2c2ccc(CO)cc2I)cc1`, the composite z-score in test [1] was 0.746; in test [3], -0.004; in test [4], -0.127; in test [5], 0.721; in test [6], 1.23; in test [7] it was 0.693. In addition, the composite z-score is 0.271 in test [8], -0.0376 in test [9] and 0.257 in test [10]. Besides, the composite Z-score in [2] is -0.181 (inactive).

In the case of `COCCCNC(=O)[C@@]1(C)c2ccccc2C(=O)N(Cc2ccccc2)[C@H]1c1ccc(CO)cc1`, the composite z-score is 0.172 in test [1]; -0.274 in [3]; -0.189 in test [4]; 0.397 in [5]; 2.62 in test [6]; 0.848 in test [7]. The values for the composite z-score in test [8], in test [9] and in test [10] were 0.203, -1.5 and 0.17, respectively. Moreover, the composite Z-score in test [2] is 0.45 (inactive).

For `Cc1ccc([C@H]2C(C(=O)O)=C[C@@H](C(C)C)N2S(=O)(=O)c2ccc(C)cc2)cc1`, the composite z-score in [1] was 0.284; in [3] it was 0.0596; in test [4], 0.0161; in test [5], 0.772; in test [6], 2.86; in test [7], -0.134. The composite z-score was 1.3 in [8], -0.209 in test [9] and 0.555 in test [10]. Besides, the composite Z-score in test [2] was -0.236 (inactive).

As to `C=CCOC(=O)[C@H]1[C@@H]2C(=O)O[C@@H](c3ccccc3)[C@@H](c3ccccc3)N2[C@@H](c2ccc(OCCOC(=O)[C@@H]3C[C@@H]4C(=O)NCC(=O)N4[C@@H]3c3ccc(O)cc3)cc2)[C@]12C(=O)Nc1ccc(I)cc12`, the composite z-score in test [1] is 0.733; in test [3], 0.0435; in test [4], -0.0583; in test [5], 0.647; in test [6], 1.71; in test [7], 0.888. For the same compound, the composite z-score in test [8] is 1.3; in [9] it was 1.09; in test [10], 1.14. For the same compound, the composite Z-score in test [2] is 1.05 (inactive).

Consider `C=CCN1C(=O)[C@]2(Cc3ccccc31)N=C(c1ccc(OCCCO)cc1)O[C@@H]2c1ccccc1`, for which the composite z-score in [1] was -0.171; in test [3], 0.0562; in [4], 0.121; in [5], 0.253; in test [6], 2.37; in test [7], 0.339. The composite z-score in test [8] is 0.965; in test [9] it was 0.569; in test [10], 1.08. The composite Z-score in test [2] was 2.13 (inactive).
